# POLI inh = qHTS for Inhibitors of Polymerase Iota; 390,000 tested, 1% active; Potency, µM (titrated, usually from 115 µM), for the others: at the highest dose activity, negative = inhibition, usual class: inhibitors; AID 588590, 2011; DNA polymerase iota (Homo sapiens), Q9UNA4; Pol iota fluorescent replication assay, 10 min
#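 Fluorescent replication assay read twice, at 0 min and 10 min after adding 50 nM (final) substrate. Enzyme (10 nM) and compounds were first incubated 15 min at room temperature; enzyme-free buffer wells were negative controls.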
# FEN1 inh-1 = qHTS Assay for the Inhibitors of Human Flap endonuclease 1 (FEN1) | P39748 | Recombinant FEN1 flap cleavage, fluorescence, 15 min | Potency, µM (highest dose often 114 µM), for inactives: at the highest dose activity change, negative = inhibition, hits mostly inhibitors | 390,000 tested, 0.35% active | AID 588795, 2011; note: % is set by controls: 0 for no effect and ±100 for the full control effect; nearly all actives have a fitted effect of over 65% in size
#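 Quantitative HTS format: each compound was titrated, incubated with 10 nM nuclease for 15 min at room temperature, then challenged with flap substrate at 50 nM final. Signal change over 15 min gave concentration–effect curves.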
# Pol kappa inh-1 = qHTS for Inhibitors of Polymerase Kappa; DNA polymerase kappa (Homo sapiens), Q9UBT6; purified Pol kappa, fluorescent DNA synthesis assay, 10 min; 400,000 tested, 0.53% active; Potency, µM (doses to about 107 µM), inactives show at the highest dose activity, negative = inhibition, most hits filed as inhibitors; note: % is set by controls: 0 for no effect and ±100 for the full control effect
# Target sequence (Q9UBT6 whole entry, looked up): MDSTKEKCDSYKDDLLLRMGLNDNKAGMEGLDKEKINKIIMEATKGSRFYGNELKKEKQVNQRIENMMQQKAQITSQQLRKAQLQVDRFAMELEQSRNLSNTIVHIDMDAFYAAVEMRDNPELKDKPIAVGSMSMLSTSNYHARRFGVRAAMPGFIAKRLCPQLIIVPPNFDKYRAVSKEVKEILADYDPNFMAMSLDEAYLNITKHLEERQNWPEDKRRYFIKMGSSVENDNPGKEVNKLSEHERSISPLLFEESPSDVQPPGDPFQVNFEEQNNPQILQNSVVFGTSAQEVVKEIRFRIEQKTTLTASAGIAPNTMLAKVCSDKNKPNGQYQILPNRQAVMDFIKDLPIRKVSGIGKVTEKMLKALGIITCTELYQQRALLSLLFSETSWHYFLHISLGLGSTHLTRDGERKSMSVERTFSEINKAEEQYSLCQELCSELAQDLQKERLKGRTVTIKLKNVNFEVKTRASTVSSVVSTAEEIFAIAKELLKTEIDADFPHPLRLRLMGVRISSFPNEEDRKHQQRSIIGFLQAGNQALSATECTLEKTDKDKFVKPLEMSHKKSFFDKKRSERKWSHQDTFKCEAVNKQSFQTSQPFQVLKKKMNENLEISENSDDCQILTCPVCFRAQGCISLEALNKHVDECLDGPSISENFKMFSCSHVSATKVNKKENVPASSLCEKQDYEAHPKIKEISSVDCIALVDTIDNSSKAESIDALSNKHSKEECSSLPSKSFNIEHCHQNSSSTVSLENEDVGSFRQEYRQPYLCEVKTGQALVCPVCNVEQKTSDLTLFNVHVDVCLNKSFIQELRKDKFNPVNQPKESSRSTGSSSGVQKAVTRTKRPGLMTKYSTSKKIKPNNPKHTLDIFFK
#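 Enzyme at 10 nM met test compounds for 15 min at room temperature. Substrate addition (50 nM final) began the reaction, which was monitored by fluorescence at 0 and 10 min.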
# WRN inhibitor = qHTS for Inhibitors of WRN Helicase. Bifunctional 3'-5' exonuclease/ATP-dependent helicase WRN (Homo sapiens), Q14191. WRN helicase unwinding, fluorescent forked duplex, kinetic. Potency, µM (highest dose often 114 µM), inactives show at the top dose activity change, negative = inhibition, most hits filed as inhibitors. 360,000 tested, 0.46% active. AID 651768, 2012; note: % is set by controls: 0 for no effect and ±100 for the full control effect; nearly all actives have a fitted effect of over 55% in size
#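 Kinetic red-fluorescence monitoring (525/598 nm) tracks WRN helicase activity after 100 nM fluorophore-quencher forked duplex and 2 mM ATP are added to 20 nM enzyme pretreated 15 min at room temperature with compound.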
# Pol beta inh = qHTS Assay for Inhibitors of DNA Polymerase Beta; Pol beta primer extension/strand displacement, fluorescence kinetic; Potency, µM (titrated, usually from 114 µM), for inactives: at the top dose activity change, negative = inhibition, actives largely listed as inhibitors; 340,000 tested, 1.3% active; note: % is set by controls: 0 for no effect and ±100 for the full control effect
#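 Pol beta (10 nM) was preincubated with compound for 15 min at room temperature. The reaction was then started with 50 nM substrate and read immediately and after a further 10 min at room temperature.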
# Pol eta inh-1 = qHTS for Inhibitors of Polymerase Eta. DNA polymerase eta (Homo sapiens), Q9Y253. 390,000 tested, 1.2% active. Potency, µM (series often up to 114 µM), inactives show at the highest dose activity change, negative = inhibition, usual class: inhibitors. recombinant Pol eta, fluorescent DNA replication assay; note: % is set by controls: 0 for no effect and ±100 for the full control effect
#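 Pol eta at 10 nM preincubated with compounds 15 min at room temperature; reaction started with fluorescent substrate (50 nM final) and read kinetically at 0 and 10 min.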
# TbPGK inh = qHTS for inhibitors of Phosphogylcerate Kinase: Hit Validation Screen | Potency, µM (titrated, usually from 57.5 µM), without a hit: at the highest dose activity change, negative = inhibition, actives largely listed as inhibitors | AID 686980, 2013 | 500 tested, 79% active | shares compounds with Pol kappa inh-1 | TbPGK coupled GAPDH assay, Kinase-Glo luminescence; note: % is set by controls: 0 for no effect and ±100 for the full control effect; nearly all actives have a fitted effect of over 65% in size
# Pol iota confirm = qHTS for Inhibitors of Polymerase Iota: Confirmatory Assay for Cherry-picked Compounds; 1,500 tested, 77% active; AID 720496, 2013; Potency, µM, usual class: inhibitors; shares compounds with Pol kappa inh-1; Pol iota primer extension, TAMRA/BHQ fluorescence
# Pol kappa inh-2 = qHTS for Inhibitors of Polymerase Kappa: Confirmatory Assay for Cherry-picked Compounds; shares compounds with Pol eta inh-1; purified Pol-kappa, fluorescent strand-displacement substrate; Potency, µM, hits mostly inhibitors; 920 tested, 76% active; AID 720501, 2013
# Pol eta inh-2 = qHTS for Inhibitors of Polymerase Eta: Confirmatory Assay for Cherry-picked Compounds; shares compounds with Pol eta inh-1; Pol eta primer extension, TAMRA/BHQ fluorescence, 10 min; Potency, µM, hits mostly inhibitors; 2,600 tested, 64% active; AID 720502, 2013
# FEN1 inh-2 = qHTS Assay for the Inhibitors of FEN1: Confirmatory Assay for Cherry-picked Compounds; shares compounds with FEN1 inh-1; 880 tested, 79% active; AID 720498, 2013; FEN1 flap cleavage, TAMRA/BHQ2 fluorogenic DNA substrate; Potency, µM, most hits filed as inhibitors; note: nearly all actives have a fitted effect of over 60% in size
# The depositor's hits bear a star; ? = inconclusive; . = not tested or not shown; [ ] = another dose, or the depositor's remark. Rows were chosen to be rich in hits. Some 2.4% of all compounds tested hit in one or more screens of this group. Calls come from the whole dose curve; as a rule, active = well fitted curve in the direction sought with a large enough effect; inconclusive = small, poorly fitted or top-dose-only effect, or another doubt; inactive = no such curve, though single readings can be large; an effect the other way counts as inactive or inconclusive. Potency is the fitted concentration of half-maximal effect.
SMILES,POLI inh,FEN1 inh-1,Pol kappa inh-1,WRN inhibitor,Pol beta inh,Pol eta inh-1,Pol iota confirm,Pol eta inh-2,FEN1 inh-2,others
Cn1cccc1/C=C1/C(=O)NC(=S)N(Cc2ccc(F)cc2)C1=O,20µM*,-22.9%,?,56.2µM*,?,12.6µM*,21.2*,10.7*,?,
CN1C(=O)NC(=O)/C(=C/c2ccc([N+](=O)[O-])o2)C1=O,?,25.1µM*,22.4µM*,?,31.6µM*,3.55µM*,5.97*,4.26*,33.8*,TbPGK inh=2.59µM*
Cc1cccc(N2C(=O)/C(=C/c3ccc(N4CCN(C)CC4)o3)C(=O)NC2=S)c1C,?,-15.1%,?,31.6µM*,-1.8%,20µM*,59.7*,30.1*,84.9*,Pol kappa inh-2=8.44*
CCC(Sc1ccccc1)C(=O)OC1CC2CCC(C1)N2C (stereo not given),.,.,7.4%[19.4 µM],.,.,.,.,.,.,
C[n+]1c(-c2ccccc2)c2cc(N)ccc2c2ccc(N)cc21,8.91µM*,11.2µM*,25.1µM*,2.67µM*,25.1µM*,?,16.8*,67.5*,9.53*,Pol kappa inh-2=2.38*
COc1ccc(N2C(=O)/C(=C/c3ccc(C)o3)C(=O)NC2=S)c(OC)c1,11.2µM*,?,50.1µM*,?,39.8µM*,10µM*,47.4*,16.9*,.,Pol kappa inh-2=3.36*
CCc1ccccc1N1C(=O)/C(=C/c2ccc(N3CCN(C)CC3)o2)C(=O)NC1=S,11.2µM*,?,25.1µM*,50.1µM*,9.8%,8.91µM*,59.7*,9.53*,.,
NC(=O)O,.,.,11.3%[60.1 µM],.,.,.,.,.,.,
CC1(C)OC(c2ccccc2)=C/C(=C/C=C2C(=O)NC(=S)NC2=O)O1,?,?,?,8.91µM*,50.1µM*,?,67*,75.7*,84.9*,
CN1C(=O)C(=Cc2ccc(N3CCCCCC3)o2)C(=O)N(C)C1=S,?,-2.6%,-22.2%,-46.5%,?,?,.,.,.,
COc1ccc(C[C@@H]2NC[C@H](O)[C@@H]2OC(C)=O)cc1,.,.,-5.4%[12 µM],.,.,.,.,.,.,
N#Cc1ccc(CN2CC3(CCNCC3)C2)cc1,.,.,-1.7%[60.1 µM],.,.,.,.,.,.,
Oc1cc[c]([Hg][Cl])cc1,.,.,-0.5%[19.4 µM],.,.,.,.,.,.,
CCC12C=CCN3CCC4(c5ccc(OC)cc5N(C)C4[C@@](O)(C(=O)OC)C1OC(C)=O)C32 (stereo not given in full),.,.,-15.6%[60.1 µM],.,.,.,.,.,.,
O=C(O)Cn1cc(/C=C2\C(=O)NC(=O)N(Cc3ccco3)C2=O)c2ccccc21,4.47µM*,79.4µM*,20µM*,39.8µM*,10µM*,1.58µM*,3.36*,4.78*,67.5*,TbPGK inh=8.19µM*
CC(C)c1ccc2oc(-c3ccc(NC(=O)c4cc5ccccc5o4)cc3)nc2c1,32.4%,-7.0%,1.2%,.,-8.7%,-10.1%,.,.,.,
Cn1c(=O)oc2cc(S(=O)(=O)N3CCCC(C(=O)N4CCN(c5cccc(Cl)c5)CC4)C3)ccc21 (stereo not given),48.3%,-13.8%,-14.8%,.,37.8%,-16.5%,.,.,.,
O=C1NC(=O)N(Cc2ccccc2)C(=O)/C1=C\c1ccco1,?,44.7µM*,28.2µM*,31.6µM*,25.1µM*,20µM*,?,33.8*,75.7*,
Cc1ccc(N2C(=O)NC(=O)/C(=C/c3cnn(-c4ccc(C)cc4)c3)C2=O)cc1,2.6%,3.2%,-18.8%,-19.2%,35.5%,8.2%,.,.,.,
C=CCN1C(=O)NC(=O)/C(=C/c2ccoc2)C1=O,20µM*,?,44.7µM*,50.1µM*,28.2µM*,10µM*,21.2*,16.9*,.,
CN1/C(=C\C=C2C(=O)NC(=S)NC2=O)C(C)(C)c2ccccc21,-9.4%,39.8µM*,52.0%,13.9%,?,79.4µM*,?,84.9*,75.7*,Pol kappa inh-2=59.7*
C=CCN1C(=O)/C(=C/c2cc(C)n(-c3ccccn3)c2C)C(=O)NC1=S,-24.6%,-3.1%,-1.5%,-19.6%,49.6%,?,.,.,.,
CC(N)[C@H](O)c1ccc(O)c(O)c1 (stereo not given in full),2.51µM*,14.1µM*,2.99µM*,.,1.78µM*,3.16µM*,15*,37.9*,.,
Cc1ccc(N2C(=O)NC(=O)/C(=C/c3ccoc3)C2=O)cc1,7.94µM*,35.5µM*,22.4µM*,31.6µM*,?,3.16µM*,11.9*,16.9*,60.1*,TbPGK inh=0.919µM*
NN=C1C(Cl)=C(Cl)C(Cl)=C1Cl,.,.,.,-20.0%[11.6 µM],.,?,67*,?,.,Pol kappa inh-2=?
SMILES,POLI inh,FEN1 inh-1,Pol kappa inh-1,WRN inhibitor,Pol beta inh,Pol eta inh-1,Pol iota confirm,Pol eta inh-2,FEN1 inh-2,others
CCCCn1c(=O)c(C=Nc2ccc(Cl)cc2)c(O)n(Cc2ccco2)c1=O,41.9%,-3.5%,-6.5%,-6.1%,-1.9%,-25.4%,.,.,.,
C[C@H](NC(=O)[C@@H](N)Cc1ccc(O)cc1)C(=O)N[C@@H](Cc1ccccc1)C(=O)N[C@@H](Cc1ccccc1)C(N)=O,.,.,-1.2%[19.4 µM],.,.,.,.,.,.,
O=C1C=C(N2CC2)c2ccccc2C1=O,.,.,.,44.7µM*,.,8.91µM*,47.4*,30.1*,.,
C[C@]12CCC3C(C=CC4=CC(=O)CC[C@]43C)C1CC[C@]2(O)CCC(=O)O (stereo not given in full),.,.,-9.4%[60.1 µM],.,.,.,.,.,.,
CC(C)(C)OC(=O)C(Br)CCBr (stereo not given),.,.,11.5%[60.1 µM],.,.,.,.,.,.,
CSc1nc(N)c(N=Nc2ccc([As](=O)(O)O)cc2)c(=O)[nH]1,8.91µM*,8.1%,-24.0%,-17.5%[11.6 µM],35.5µM*,50.1µM*,42.3*,75.7*,75.7*,
